Here are results for 52 compounds from PubChem BioAssay AID488922 (Johns Hopkins Ion Channel Center, 2010).

Each structure is given as a SMILES string. Hit rate of the full screen: of about 310,000 compounds, about 3,800 (1.2%) were called active.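 The calls were made as follows: active = ratio B-score over 3 SD below the library mean, with starting fluorescence within 5 SD of its mean; inactive = the rest, inconclusive results apart.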 This excerpt belongs to a sample that is enriched for actives.

The target of this assay is Potassium channel subfamily K member 9 (Homo sapiens) (UniProt Q9NPC2). The experiment in a line: KCNK9 potassium channel inhibitors, primary screen, HEK293 cells, thallium flux (AID 488922).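 As to B-score: negative B-score means less thallium flux so channel inhibition.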 To be noted: HEK293 KCNK9, FluxOR thallium flux fluorescence, at 10 µM; active compounds read low.
Sequence of Potassium channel subfamily K member 9 (Homo sapiens) (Q9NPC2 whole entry, looked up): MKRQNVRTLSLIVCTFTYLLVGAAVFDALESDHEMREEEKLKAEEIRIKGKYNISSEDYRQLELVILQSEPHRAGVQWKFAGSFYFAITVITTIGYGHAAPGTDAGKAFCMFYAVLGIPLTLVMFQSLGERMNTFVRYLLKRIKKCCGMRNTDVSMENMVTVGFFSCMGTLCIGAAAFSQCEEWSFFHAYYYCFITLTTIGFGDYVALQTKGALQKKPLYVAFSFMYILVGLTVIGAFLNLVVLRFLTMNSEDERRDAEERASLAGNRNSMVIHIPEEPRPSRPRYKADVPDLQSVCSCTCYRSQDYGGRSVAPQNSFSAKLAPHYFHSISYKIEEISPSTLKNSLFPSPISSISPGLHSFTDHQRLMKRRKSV
Turning to `COc1ccc(-c2cc(C(F)(F)F)nc(NCc3cccnc3)n2)cc1`, the B-score entry was “inactive”.

In the case of `CC1Cc2ccccc2N1S(=O)(=O)c1c(N)n(C)c(=O)n(C)c1=O` (configuration not stated), the B-score result was “inactive”.

As for `COc1cccc(NC(=S)N(CCc2c(C)[nH]c3ccccc23)Cc2ccco2)c1`, the B-score is -9.04 (active).

In the case of `O=C(NCCN1CCOCC1)c1ccc2c(c1)N(Cc1ccc(Cl)cc1)CCS2`, the B-score result was “inactive”.

As to `Cc1ccccc1N1CCN(CC(=O)NCc2ccc(Cl)cc2)CC1`, the B-score entry is “inactive”.

On to `Cc1ccc2nc3c(cc(C(=O)NCCc4ccccc4)c(=N)n3CC3CCCO3)c(=O)n2c1` (configuration not stated), for which the B-score result was “inactive”.

Consider `O=C(Nc1c2c(nc3ccccc13)CCCC2)c1ccccc1Br`, for which the B-score result was “inactive”.

`CCOC(=O)c1nnn2c3ccccc3c(=O)n(C)c12`: the B-score result was “inactive”.

On to `CCn1ccnc1CNC(=O)CC1C(=O)NCCN1Cc1ccc(F)cc1Cl` (configuration not stated), for which the B-score result is “inactive”.

With `O=C(NCCc1ccc(Cl)cc1Cl)c1cc([N+](=O)[O-])c[nH]c1=O`, the B-score result was “inactive”.

`COc1cccc(-c2ccc(SCC(=O)N3CCN(c4ccccc4)CC3)nn2)c1`: the B-score result is “inactive”.

As for `O=c1c2c3c(sc2n(CCN2CCCC2)c(=O)n1Cc1ccccc1)CCCCC3`, the B-score result was “inactive”.

On to `CCOc1ccc(N(C)Cc2cc(=O)oc3ccc(OC)cc23)cc1`, for which the B-score result was “inactive”.

As for `Cc1ccc(NC(=O)CC2C(=O)N(Cc3ccccc3)C(=S)N2NC(=O)c2cccc(F)c2)c(C)c1` (configuration not stated), the B-score result was “inactive”.

In the case of `CCOc1ccc(CN(Cc2ccco2)C(c2cccs2)c2nnnn2C(C)(C)C)cc1` (configuration not stated), the B-score is -17 (active).

Turning to `Cc1ccc(S(=O)(=O)/N=C(/NC(=S)Nc2c(C)n(C)n(-c3ccccc3)c2=O)c2ccccc2)cc1`, the B-score result was “inactive”.

Take `COc1cccc(NC(=O)CN2CCN(c3nc(-c4cccc(OC)c4)cs3)CC2)c1`: the B-score result is “inactive”.

Turning to `COc1cccc(NC(=O)CN(C)CC(=O)Nc2ccc3c(c2)CCC3)c1`, the B-score result is “inactive”.

In the case of `COc1ccc(C(=O)NC2(C(F)(F)F)NC(=O)N(CCCc3ccccc3)C2=O)c(OC)c1OC` (configuration not stated), the B-score entry is “inactive”.

Regarding `COC(=O)C1=C(Nc2ccc(C)cc2)C=C(C)C(C(=O)OC)C1c1ccc(F)cc1` (configuration not stated), the B-score is -10.4 (active).

`O=C(COC(=O)c1cccc(Br)c1)Nc1cccc2c1C(=O)c1ccccc1C2=O`: the B-score result was “inactive”.

Take `Cc1ccc(S(=O)(=O)N(CCCN(C)C)Cc2ccc3c(c2)OCO3)cc1`: the B-score result was “inactive”.

Turning to `C=CCN(N=Nc1cccc([N+](=O)[O-])c1)c1cccc([N+](=O)[O-])c1`, the B-score was -11.2 (active).

`O=S(=O)(NCc1ccc(Cl)cc1Cl)c1cccs1`: the B-score result was “inactive”.

In the case of `COc1ccc(-c2c(C(C)=O)c(C)nc3sc4c(=O)n(-c5ccc(C)cc5)nnc4c23)cc1`, the B-score entry is “inactive”.

On to `O=C(Nc1ccccc1)N1CCN(C(=O)Nc2ccccc2)CC1`, for which the B-score result is “inactive”.

In the case of `Cc1c(Cl)cccc1NC(=S)N(Cc1ccccc1)Cc1cccnc1`, the B-score result is “inactive”.

`Cc1ccc(S(=O)(=O)N(C)CC(=O)NCCc2c[nH]c3ccccc23)cc1`: the B-score entry was “inactive”.

In the case of `Cc1ccc(C(=O)N(CC(=O)NC2CCCC2)c2ccc(F)cc2)s1`, the B-score result is “inactive”.

Take `Brc1ccc(-c2noc(-c3ccccc3)n2)o1`: the B-score entry was “inactive”.

With `COc1ccc(-c2nc(N)ncc2-c2ccc(Cl)cc2)c(O)c1`, the B-score result was “inactive”.

As for `Cc1ccc(CCNC(=O)c2ccc3nc4ccccc4c(=O)n3c2)cc1`, the B-score entry is “inactive”.

Take `Cc1cc(Cl)ccc1C(=O)C1CCCN(C(=O)CCN2CCCO2)C1` (configuration not stated): the B-score result was “inactive”.

Consider `CCOc1ccc(-n2c(SCC(=O)NC3CCS(=O)(=O)C3)nnc2-c2cccnc2)cc1` (configuration not stated), for which the B-score result was “inactive”.

For the compound `O=C(c1ccc(Br)o1)N1CCN(CCOc2ccccc2)CC1`, the B-score result was “inactive”.

As to `N/C(=N\OC(=O)COc1ccc([N+](=O)[O-])cc1)c1ccc(Br)cc1`, the B-score entry was “inactive”.

As for `COc1ccc(N2CCN(C(=O)CNC(=O)c3ccc(Br)o3)CC2)cc1`, the B-score result was “inactive”.

As for `CN(CCC(=O)Nc1cc(S(=O)(=O)N(C)C)ccc1Cl)CC(=O)Nc1ccc(F)cc1`, the B-score was -12.2 (active).

For `COc1cccc(CNc2nc3nc4c(c(=O)n3[nH]2)CCC4)c1`, the B-score result is “inactive”.

Turning to `COc1ccc(-c2cnc(SCCNC(=O)c3ccc4c(c3)OCO4)[nH]2)cc1`, the B-score result was “inactive”.

In the case of `CC1(C)CC(=O)C(C2c3ccccc3S(=O)(=O)c3ccccc32)C(=O)C1`, the B-score entry is “inactive”.

As for `COC(=O)c1cc(NC2c3ccccc3C(=O)N2c2ccc(Cl)cn2)cc(C(=O)OC)c1` (configuration not stated), the B-score was -8.59 (active).

With `COc1ccc([N+](=O)[O-])cc1-c1nc2ccccc2nc1-c1ccccc1`, the B-score is -9.17 (active).

As to `CC(C)CC(COCc1ccc(Cl)cc1)N1CCN(C(=O)c2ccc(C(F)(F)F)cc2)CCC1=O` (configuration not stated), the B-score is -8.19 (active).

In the case of `Cc1ccc(CNC(=O)C2(C(F)(F)F)C/C(=C\Cc3ccccc3)CCCO2)o1` (configuration not stated), the B-score result is “inactive”.

For `CC(=O)Nc1ccc(S(=O)(=O)NC(C)C(=O)OCC(=O)NC2CCCC2)cc1` (configuration not stated), the B-score entry was “inactive”.

With `O=C(CCc1nnc2ccc(NCc3ccccc3Cl)nn12)NCC1CCN(C2CCCC2)C1` (configuration not stated), the B-score entry was “inactive”.

With `CCCCn1c(N)c(N(CCOC)C(=O)c2cccc(S(=O)(=O)N(C)c3ccccc3)c2)c(=O)[nH]c1=O`, the B-score result was “inactive”.

As for `Fc1ccccc1C(c1nnnn1Cc1ccc2c(c1)OCO2)N1CCN(Cc2ccccc2)CC1` (configuration not stated), the B-score entry was “inactive”.

As to `O=C1c2ccccc2C2=Nc3ccccc3SC(c3ccccc3F)C12` (configuration not stated), the B-score is -9.81 (active).

For the compound `Cc1ccc(CN(C(=O)c2sc3ccccc3c2Cl)C2CCS(=O)(=O)C2)cc1` (configuration not stated), the B-score was -7.41 (active).

Turning to `COc1ccccc1-c1nnc(-c2ccc(F)cc2)o1`, the B-score result is “inactive”.
